The results in this text go back to ChEMBL document CHEMBL3988442, “University of Dundee, Small-Polar-MMV Screening Library” (2021).

In this assay the target is T1, Aspartate--tRNA(Asp/Asn) ligase (Mycobacterium tuberculosis (strain ATCC 25618 / H37Rv)) (UniProt P9WFW3).
T1 sequence (whole entry): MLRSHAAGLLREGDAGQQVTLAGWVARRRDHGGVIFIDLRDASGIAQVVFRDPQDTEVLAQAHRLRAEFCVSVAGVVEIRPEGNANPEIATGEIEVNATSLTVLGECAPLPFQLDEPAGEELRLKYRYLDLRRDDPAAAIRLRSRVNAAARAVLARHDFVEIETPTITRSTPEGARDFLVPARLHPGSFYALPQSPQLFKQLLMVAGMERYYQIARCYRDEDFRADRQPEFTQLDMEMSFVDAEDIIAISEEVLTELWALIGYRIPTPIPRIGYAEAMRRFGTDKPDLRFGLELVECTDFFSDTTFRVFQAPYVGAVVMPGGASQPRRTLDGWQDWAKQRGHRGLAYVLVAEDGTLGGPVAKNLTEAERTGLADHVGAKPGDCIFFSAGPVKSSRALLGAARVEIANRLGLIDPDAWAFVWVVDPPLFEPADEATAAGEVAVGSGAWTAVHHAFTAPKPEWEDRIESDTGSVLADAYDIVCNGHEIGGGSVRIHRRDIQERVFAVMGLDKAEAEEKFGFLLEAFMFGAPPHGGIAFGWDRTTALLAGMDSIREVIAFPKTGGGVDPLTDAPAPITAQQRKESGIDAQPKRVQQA
Nature of the assay: Assay for Asp RNA synthetase-1 from Mycobacterium tuberculosis. It counts as functional. Also noted: scale not given: in the data most compounds retested in dose-response had high values. The conditions noted are these: 30 µM.
Consider `Cc1nc(CN2C(=O)CC[C@@H]3[C@H]2CCN3C(=O)NC2CC2)cs1`, for which the Percent Effect was -0.474%.
Then `CO[C@@H]1CC[C@H]2[C@H]1OCCN2C(=O)C1=CCCC1`, with 3.45%.
Then `CCc1nc(CN2CCCC(NCc3cc(C)no3)C2)no1` (stereo not given), with 3.46%.
Then `CC(C)S(=O)(=O)c1nnc(CCNC(=O)OC(C)(C)C)o1`, with 2.85%; and `Cc1noc(C)c1C(=O)N1CC[C@H]2C[C@@H](c3ccncn3)O[C@@H]2C1`, with 2.79%.
Take `Cc1cn2c(n1)CCC(NC(=O)CCn1cncn1)C2` (stereo not given): the Percent Effect is -0.674%.
`Cc1cccc(CN2C[C@@H]3CN(C(=O)[C@H]4CCCO4)C[C@@H]3C2=O)c1`: the Percent Effect is -6.69%.
Then `CN(C)S(=O)(=O)N1CC[C@@H]2CN(Cc3cnn(C)c3)C[C@@H]2C1`, with 6.22%; and `Cc1cc(NC(=O)CN2CCn3c(nnc3C(C)C)C2)no1`, with -3.23%; and `COC(=O)c1ccc(S(=O)(=O)NCc2cccnc2N(C)C)cc1`, with -3.4%.
Consider `Cc1noc(C(C)C)c1C(=O)NS(=O)(=O)c1ccc(Cl)cc1`, for which the Percent Effect was -2.79%.
To `O=C(c1cccnc1-n1cccn1)N1CCN(CC2CC2)CC1` belongs -1.91%.
To `O=C(c1csc(-c2cccs2)n1)N1CCCC1Cn1cccn1` (stereo not given) belongs 3.15%; to `CC1=Nc2c(c(=O)[nH]n2C(C)C)C(c2ccccc2)S1` (stereo not given), 1.45%.
To `COC(=O)CC(c1ccccc1)c1oc(C)cc(=O)c1O` (stereo not given) belongs -2.11%.
On to `Cn1ccc(CN2CCC(c3ccccc3)CC2)cc1=O`, for which the Percent Effect was 4.58%.
Take `CCc1nc(CN2CCCN(C(=O)c3cn[nH]c3CC)CC2)cs1`: the Percent Effect was -1.54%.
Then `CCc1nc(C2CCCN2Cc2nc3ccccc3o2)no1` (stereo not given), with -0.404%.
Then `Cn1cc(CN2CCC3(C2)CN(Cc2ccsc2)C3)cn1`, with 1.9%; and `Cc1cc(NC(=O)CN2CCc3cnc(C)nc3C2)on1`, with -1.18%; and `COCCCC1(CO)CCCN(CCS(C)(=O)=O)C1` (stereo not given), with 4.17%.
To `Cc1nc(C)n(C2CCCN(C(=O)c3csnn3)C2)n1` (stereo not given) belongs 9.97%; to `Cc1ccc(N2CCCc3sc(C(=O)NCc4cccnc4)nc32)nn1`, -2.44%; to `c1ccc(-c2nc(CN3CCCC3Cn3cncn3)cs2)cc1` (stereo not given), 0.143%.
Take `Cc1ccccc1CNc1nc(O)cc(C2CC(=O)N(C)C2)n1` (stereo not given): the Percent Effect was -2.9%.
To `CCOCC(=O)NC1(c2cccc(Br)c2)CC1` belongs 1.26%; to `CN1CC(=O)N(c2cnn(C)c2)CC12CCN(C(=O)c1ccsc1)C2` (stereo not given), 0.595%; to `Cc1nc(CNC(=O)NCCc2ccc(N(C)C)cc2)cs1`, 6.93%.
Turning to `O=C(COCc1nc(-c2ccncc2)no1)N1CCCC1`, the Percent Effect came out at 15.3%.
Then `Cc1cccc(-c2ccc3nc(C4CCN(CC5CC5)CC4)nn3c2)c1`, with -1.89%; and `CN1CC(=O)N(c2cnn(C)c2)CC12CCN(Cc1ccccc1)C2` (stereo not given), with -0.707%; and `CC(NC(=O)NCCCc1n[nH]c(N)c1C#N)c1cccs1` (stereo not given), with -7.85%.
To `COc1ccccc1OCc1cc(C(=O)N2C[C@H](O)[C@@H](N(C)C)C2)n[nH]1` belongs 0.529%; to `N#CC1(C(=O)NCCCNc2ccc(C(F)(F)F)cn2)CCCC1`, 2.12%; to `CC(=O)N1CCOC(c2cc(N3CC(O)C3)nc(C)n2)C1` (stereo not given), -3.6%.
To `Cc1ccc(NCc2cncc3c2CCN(C(=O)C2CC=CC2)C3)nn1` belongs 6.32%; to `CCCc1nc(CN2CCN(CC(O)c3ccccc3)CC2)no1` (stereo not given), -4%; to `COCCN1CCC(CNC(=O)C2(c3cccc(C)c3)CC2)CC1`, 5.2%.
`CN(C)C(=O)N1Cc2nnn(C)c2C(COCC2CC2)C1` (stereo not given): the Percent Effect came to 3.51%.
To `c1ccc(C[C@H]2CN(Cc3nccs3)CC[C@H]2OCC2CC2)cc1` belongs 3.93%.
